Source: PubChem BioAssay AID1851 (National Center for Advancing Translational Sciences (NCATS), 2009)
“And” between values parts separate entries of the source, which are not always exact repeats. Equal values may be shown once. About 2,600 (16%) of roughly 16,000 compounds were called active. Another 20% or so got no clear call; they are omitted. The call rests on the fitted dose curve; in most records, active means well fitted curve in the direction sought with a large enough effect; inconclusive means small, poorly fitted or top-dose-only effect, or effect the other way; inactive means no such curve, though single readings can be large or run the other way. Not all results are given here. A structure can be active in one record and inactive in another.

Molecular target: Cytochrome P450 2D6 (Homo sapiens) (UniProt P10635)
Test: Cytochrome panel assay with activity outcomes
Conditions: recombinant CYP, pro-luciferin dealkylation, luminescence, p450-cyp2d6; series mostly up to 57.1 µM
On the % scale 0 is the no-effect control and ±100 the full control effect.

Chain of Cytochrome P450 2D6 (Homo sapiens) (P10635 whole entry, looked up): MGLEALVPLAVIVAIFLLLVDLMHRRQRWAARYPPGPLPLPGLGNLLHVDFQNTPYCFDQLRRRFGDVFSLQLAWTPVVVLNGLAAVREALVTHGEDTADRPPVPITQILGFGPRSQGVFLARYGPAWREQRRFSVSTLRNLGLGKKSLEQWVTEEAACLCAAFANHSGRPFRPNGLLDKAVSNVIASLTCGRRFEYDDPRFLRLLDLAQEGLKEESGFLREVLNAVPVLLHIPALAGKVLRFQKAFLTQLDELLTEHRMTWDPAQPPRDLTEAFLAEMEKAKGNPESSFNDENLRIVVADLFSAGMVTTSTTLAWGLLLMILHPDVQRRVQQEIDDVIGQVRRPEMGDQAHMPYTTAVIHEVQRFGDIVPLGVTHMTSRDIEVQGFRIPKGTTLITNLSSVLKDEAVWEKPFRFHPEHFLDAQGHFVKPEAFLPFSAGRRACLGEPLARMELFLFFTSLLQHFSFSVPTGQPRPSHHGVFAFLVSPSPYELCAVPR

Row | Compound | AC50 | activity, negative = inhibition
1 | Cc1ccc(C(C(=O)NCc2ccco2)N(C(=O)CNC(=O)c2cccs2)c2ccc(C)cc2C)cc1 (stereo unspecified) | inactive | 
2 | COc1ccc(-n2c(=O)c(-c3cccc(Cl)c3)nc3cncnc32)cc1 | inactive | 
3 | Cc1ccc(S(=O)(=O)N2CCN(Cc3ccccc3C(F)(F)F)CC2)cc1 | 10 µM (active) | 
4 | CCc1nnc(NC(=O)C2CCN(C(=O)NC3CCCCC3)CC2)s1 | inactive | 
5 | Cn1c(=O)c2[nH]c(-c3ccccc3)nc2n(C)c1=O | inactive | 
6 | CCCCCn1c(SCc2ccncc2)nc2cc(C(=O)NCc3ccco3)ccc2c1=O | 0.794 µM (active) | 
7 | CCOc1ccccc1CNCCN1CCOCC1 | 12.6 µM (active) | 
8 | Cc1ccc(C2CC(=O)c3cnc(N4CCc5ccccc5C4)nc3C2)cc1 (stereo unspecified) | inactive | 
9 | COc1cc2nc(SCc3ccc(Cl)cc3Cl)n(Cc3cccs3)c(=N)c2cc1OC | 2.24 µM (active) | 
10 | CCCn1nc2cc(C(=O)NCc3ccccc3OC)ccc2c1OCC | inactive | 
11 | COC(=O)[C@@]1(Cc2ccc(F)cc2)[C@H]2c3cc(C(=O)N4CCCC4)n(Cc4ccccc4)c3C[C@H]2CN1C(=O)c1ccccc1 | inactive | 
12 | N=C(N)SCC(=O)O |  | -6.02% [at 11.4 µM] (inactive)
13 | Cc1cc(-c2cccs2)nc(-n2cccc2)n1 | 14.1 µM (active) | 
14 | Cc1ccc(NC(=O)N(Cc2ccco2)C(C)c2ccco2)cc1C (stereo unspecified) | inactive | 
15 | O=[N+]([O-])c1cccc2c[nH]nc12 | inactive | 
16 | O=S(=O)(O)c1nc2ccccc2n1Cc1ccccc1 | inactive | 
17 | CC1=CC(=O)CC(C)(C)[C@]1(O)/C=C\C(C)=C\C(=O)O |  | 11.4% [at 11.4 µM] (inactive)
18 | Cc1cc(Cl)nc2ccc(Cc3ccc4nc(Cl)cc(C)c4c3)cc12 |  | -2.9% [at 11.4 µM] (inactive)
19 | CON(C)C(=O)c1nnc2c(n1)[nH]c1ccccc12 |  | -2.74% [at 11.4 µM] (inactive)
20 | N#CCCn1c(=O)c(CCc2ccccc2)nc2cnc(Nc3ccccc3)nc21 | inactive | 
21 | COc1ccc(C2=NOC(C(=O)NCc3ccco3)C2)cc1OC (stereo unspecified) | inactive | 
22 | CCOC(=O)c1ccc(S(=O)(=O)N2CCN(C)CC2)cc1 | inactive | 
23 | Nc1nc(Cl)nc2c1ncn2[C@@H]1O[C@@H](CO)[C@@H](O)[C@H]1O | inactive | 

Row | Compound | AC50 | activity, negative = inhibition
24 | Cc1cccc(-n2cnc(C(=O)NC3CCCCCC3)c2)n1 | inactive | 
25 | CC1(C)C(=O)NC2=C1C(=O)C(=O)c1ccccc12 | 2.51 µM (active) | 
26 | C/C(CCN1CCc2nc(-c3ccccc3)c(-c3ccccc3)cc2C1)=N\OC[C@@H](C)[C@H](OCc1ccccc1)C(C)C |  | 13.5% [at 11.4 µM] (inactive)
27 | CN(C)S(=O)(=O)c1ccc(NC(=O)c2cc(F)c(F)cc2Cl)cc1 | inactive | 
28 | CN(C)CC[C@H](c1ccc(Br)cc1)c1ccccn1 | 15.8 µM (active) and 25.1 µM (active) | 
29 | CN[C@]1(C)[C@H]2CC[C@@H](C2)C1(C)C | inactive | 
30 | CCCc1cc(=O)oc2cc(OCc3cc(OC)c(OC)c(OC)c3)c(Cl)cc12 | inactive | 
31 | COc1ccc(OCCNS(=O)(=O)c2ccc3oc4ccccc4c3c2)cc1 | inactive | 
32 | CCc1cccc2c3c([nH]c12)[C@@](CC)(CC(=O)O)OCC3 |  | 8.03% [at 25.6 µM] (inactive)
33 | CCOc1ccc(C(=O)Nc2cccc(-c3cc4ccccc4oc3=O)c2)cc1[N+](=O)[O-] | inactive | 
34 | Cc1cc2ccccn2c1C(=O)c1ccc(Cl)cc1 | 17.8 µM (active) | 
35 | CC1=C(\C=C/C(C)=C/C=C\C(C)=C\C(=O)O)C(C)(C)CCC1 | inactive and 2 µM (active) | 
36 | O=C(c1csnn1)N1CCC2(CC1)CN(c1ccccn1)C2 | 12.6 µM (active) | 
37 | Clc1ccccc1OCCCCN1CCCC1 | 11.2 µM (active) | 
38 | COc1ccc(O[C@H]2C=C[C@@H](c3ccccc3)O[C@@H]2CO/N=C(\C)CCN2CCc3nc(-c4ccccc4)c(-c4ccccc4)cc3C2)cc1 |  | -14.1% [at 11.4 µM] (inactive)
39 | CCOc1nc(NCCc2ccc(OC)c(OC)c2)nc(NC(C)(C)CO)n1 | inactive | 
40 | COc1ccc(C(=O)NC(CO)c2nnc(SCc3ccc(Cl)c(Cl)c3)n2C)cc1 (stereo unspecified) | inactive | 
41 | CCN(CC)CCNC(=O)c1ccc(Cl)c(S(=O)(=O)Nc2ccccc2OC)c1 | inactive | 
42 | CCC(CC)C(=O)Nc1c2c(nn1-c1ccc(OC)cc1)CS(=O)(=O)C2 | inactive | 
43 | CCOC(=O)C1=C(C)N=C2c3ccccc3C(=O)C2C1c1ccc(C)cc1 (stereo unspecified) | inactive | 
44 | O=C(Nc1cccc(F)c1)N1CC2(CCN(C(=O)c3cc(C(F)(F)F)cc(C(F)(F)F)c3)CC2)C1 | inactive | 
45 | N#C/C(=C\c1ccc(O)c(O)c1)C(=O)NCc1ccccc1 | inactive | 
46 | CC(C)(C)CC(C)(C)c1ccc(OCOCCOCCO)c(Cc2cc(C(C)(C)CC(C)(C)C)cc(Cc3cc(C(C)(C)CC(C)(C)C)ccc3OCOCCOCCO)c2OCOCCOCCO)c1 | inactive | 

Row | Compound | AC50 | activity, negative = inhibition
47 | CCC1(C)Cc2c(sc3nnn(CC(=O)Nc4cccc5ccccc45)c(=O)c23)CO1 (stereo unspecified) | 15.8 µM (active) | 
48 | COc1ccc(C)cc1NC(=O)CN1CCN(S(=O)(=O)c2ccc(F)cc2)CC1 | inactive | 
49 | O=C(/C=C/c1ccc(Br)cc1)NC1CCCCCC1 | inactive | 
50 | COc1cc(-c2ccc(N=Nc3ccc4c(S(=O)(=O)O)cc(S(=O)(=O)O)c(N)c4c3O)c(OC)c2)ccc1N=Nc1ccc2c(S(=O)(=O)O)cc(S(=O)(=O)O)c(N)c2c1O | inactive | 
51 | COc1ccc(C2=C(C#N)C(=O)OC2)cc1 | inactive | 
52 | CS(=O)(=O)Nc1cccc(-c2nc(Nc3ccncc3)c3ccccc3n2)c1 | 20 µM (active) | 
53 | Nc1nccc(Nc2ccc(S(N)(=O)=O)cc2)n1 |  | -5.16% [at 11.4 µM] (inactive)
54 | COc1ccc(N2C(N)=NC(N)=NC2(C)C)cc1 | 14.1 µM (active) | 
55 | O=C(N/N=C/c1cccc(Oc2ccccc2)c1)c1cccc(Br)c1 | inactive | 
56 | O=C(CN1CCN(c2ccc(Cl)cc2)CC1)Nc1ccc(F)c(F)c1 | 3.55 µM (active) | 
57 | CCOC(=O)c1ccc(NC(=O)CC2NCCNC2=O)cc1 (stereo unspecified) | inactive | 
58 | O=C(O)c1ccccc1OP(=O)(O)O | inactive | 
59 | Cc1cc(C(=O)NNC(=S)NC(C)c2ccccc2)c2ccccc2n1 (stereo unspecified) | inactive | 
60 | Cc1cc(C)cc(N(C(=O)c2ccccn2)C(C(=O)NC2CCCCC2)c2cccs2)c1 (stereo unspecified) | inactive | 
61 | COC(=O)C1(CC(C)C)C=C2C(=C(c3ccccc3)C(=O)C2C)CN1 (stereo unspecified) | inactive | 
62 | Clc1ccc(-c2nnc(-c3ccc(Br)cc3)c(N3CCSCC3)n2)cc1 | inactive | 
63 | Cc1cc(C)c(S(=O)(=O)N2CCN(c3ccc([N+](=O)[O-])c(NCc4ccco4)c3)CC2)c(C)c1 | inactive | 
64 | O=C(CSc1nc2ccccc2s1)N1c2ccccc2Sc2ccc(C(F)(F)F)cc21 | inactive | 
65 | O=C1C[C@@H](O)[C@@H](O)[C@H]2[C@@H]3C(=O)N(c4cccc(Oc5ccccc5)c4)C(=O)[C@@H]3CC[C@H]12 |  | -10.1% [at 11.4 µM] (inactive) and -0.87% [at 11.4 µM] (inactive)
66 | COc1ccc(-n2cccc2C=O)cc1OC | inactive | 
67 | Cc1ccc(NCCC(=O)c2ccc(Cl)c(Cl)c2)cc1 | inactive | 
68 | O=C(O)[C@@H](O)[C@@H](O)[C@H](O)[C@H](O)CO |  | 0.284% [at 11.4 µM] (inactive)
69 | COc1ccc(-n2c(=O)c(-c3ccc(Cl)cc3)nc3cnc(N4CCNCC4)nc32)cc1 | inactive | 

Row | Compound | AC50 | activity, negative = inhibition
70 | O=[N+]([O-])c1cc(/C=N/N2CCN(C3c4ccccc4-c4ccccc43)CC2)ccc1Cl | inactive | 
71 | Cc1nn(Cc2ccc(Cl)cc2)c(C)c1NC(=O)Cn1nc([N+](=O)[O-])c(Cl)c1C | inactive | 
72 | CCCCNC(=O)CN1C(=O)NC2(CCCc3ccccc32)C1=O (stereo unspecified) | inactive | 
73 | COc1ccc(N(CC(=O)O)N=O)cc1 |  | 8.99% [at 11.4 µM] (inactive)
74 | C[C@@]1(C(NC(=O)c2ccc(-c3ccccc3)cc2)c2ccc(Cl)cc2)C[C@H]1C1CCCCC1 (stereo partly specified) | inactive | 
75 | CC(C)NC(=O)c1ccc2c(=O)n(Cc3ccco3)c(=S)[nH]c2c1 | inactive | 
76 | CN(C)c1ncc2ncc(=O)n(CCC#N)c2n1 | inactive | 
77 | Nc1c(S(N)(=O)=O)cc(S(N)(=O)=O)cc1S(N)(=O)=O |  | 18.8% [at 11.4 µM] (inactive)
78 | CCCCSCc1nc2nc(Cl)c(Cl)nc2[nH]1 |  | -12.2% [at 11.4 µM] (inactive)
79 | c1ccc(C(CCN2CC3CCC(CC3)C2)c2ccccc2)cc1 | 0.794 µM (active) | 
80 | COc1ncc2nc(C)c(=O)n(C3CC3)c2n1 | inactive | 
81 | O=C(O)c1ccccc1C(=O)NCc1ccc(F)cc1 | inactive | 
82 | CC[N+](C)(CC)CCN1C(=O)c2ccccc2S1(=O)=O |  | -3.94% [at 11.4 µM] (inactive)
83 | CO[C@@H]1COC(=O)C/C=C\[C@H](C)COC(=O)[C@H](Cc2ccccc2)NC(=O)C/C=C\[C@H]1C |  | 9.42% [at 11.4 µM] (inactive)
84 | CN(C)/C=C/C(=O)c1ccc(Cl)cc1 | inactive | 
85 | Cc1cc(=O)[nH]c2ccccc12 | inactive | 
86 | Cc1cc(C)c2nc(-c3ccccn3)cc(C(=O)Nc3ccc(S(=O)(=O)Nc4cc(C)on4)cc3)c2c1 | inactive | 
87 | O=C(O)Cc1cccnc1 |  | 16.4% [at 11.4 µM] (inactive)
88 | CSc1nc2n(n1)C(c1cc(Br)ccc1F)C(C(=O)N(C)C)=C(C)N2 (stereo unspecified) | inactive | 
89 | O=S(=O)(/N=C(/Nc1ccccn1)c1ccccc1)c1ccc(Cl)cc1 | inactive | 
90 | COCC(=O)N1CCC2(CCCN(Cc3ccccc3)C2)CC1 | inactive | 
91 | O=C(Cc1csc(Nc2nc(=S)[nH]c3ccccc23)n1)NCc1cccc(Cl)c1 | inactive | 
